# Shown are actives, neighbours in structure and some others; about 1.7% of the full set was active somewhere.
# GLP-1R inv ag: GLP-1 receptor (human) inverse agonism; Potency, µM (doses to about 38.3 µM), usual class: inhibitors; HEK293 GLP-1R CRE-luciferase, luminescence, 24 h; GLP-1R form is constitutively active; hit rate 1.6% among 410,000; further: nearly all actives have a fitted effect of over 55% in size
# Target sequence (P43220 whole entry, looked up): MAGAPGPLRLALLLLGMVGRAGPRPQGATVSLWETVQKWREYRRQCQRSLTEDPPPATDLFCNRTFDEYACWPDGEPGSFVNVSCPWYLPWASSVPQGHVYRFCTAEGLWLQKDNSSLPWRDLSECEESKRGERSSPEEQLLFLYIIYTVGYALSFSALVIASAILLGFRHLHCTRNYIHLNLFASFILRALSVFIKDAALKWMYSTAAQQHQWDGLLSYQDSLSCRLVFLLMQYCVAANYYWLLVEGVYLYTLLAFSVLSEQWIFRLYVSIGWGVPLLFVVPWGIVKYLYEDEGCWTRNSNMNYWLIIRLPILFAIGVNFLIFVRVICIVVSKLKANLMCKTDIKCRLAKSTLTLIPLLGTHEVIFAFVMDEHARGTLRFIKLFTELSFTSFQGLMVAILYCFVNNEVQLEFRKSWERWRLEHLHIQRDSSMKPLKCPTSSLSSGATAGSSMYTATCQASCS
#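 Cells are plated, allowed 12 hours at 37 deg C, then treated with compounds for 24 hr before luciferase detection reagent is added and luminescence is read after 12 min at room temperature. The HEK293 line carries constitutively active GLP-1R with a cAMP-responsive reporter.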
# GLP1R cytotox: cytotoxicity in counter-screen for GLP-1R inverse agonists; HEK293 cAMP-luciferase reporter cells, luminescence, 24 h; Potency, µM (top dose mostly 38.3 µM), usual class: inhibitors; hit rate 0.13% among 410,000;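 further: loss of luciferase light is scored as toxicity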
#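 To flag toxic compounds, the library was rerun on cells for 24 hr at 37 deg C and 5% CO2. Viability-linked luminescence was captured 12 min after adding luciferase detection reagent.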
# GLP1R ag: activates the human GLP-1 receptor | P43220 | HEK293 GLP-1R CRE-luciferase, luminescence, 4-6 h; cells express a hypersensitive GLP-1R form | Potency, µM (doses to about 45.6 µM), usual class: activators | hit rate 0.007% among 380,000
# Numbers stand for hits; i = inactive; ? = inconclusive; nt = no result given; [ ] = remark or other dose. The call rests on the fitted dose curve; in most records, active means well fitted curve in the direction sought with a large enough effect; inconclusive means small, poorly fitted or top-dose-only effect, or another doubt; inactive means no such curve, though single readings can be large; an effect the other way counts as inactive or inconclusive.
SMILES,GLP-1R inv ag,GLP1R cytotox,GLP1R ag
CCOc1cc(/C=N/NC(=O)Cc2ccc(C(F)(F)F)cc2[N+](=O)[O-])c(Br)cc1OC,i,i,i
CCC1CCCCN1C(=O)COc1ccc(N(C)S(=O)(=O)c2ccc(C)cc2)cc1 (stereo not drawn),3.2µM,i,i
CCOc1ccccc1N1CCN(C(=O)c2ccccc2SCC(=O)N2CCCC2)CC1,i,i,i
Cc1ccc2c(c1)-c1c(cnn1CC(=O)N1CCN(c3cccc(C(F)(F)F)c3)CC1)CO2,i,i,nt
Cc1ccc(N(C)S(=O)(=O)c2nnc(NC(=O)CC(C)C)s2)cc1,i,i,nt
CN(Cc1ccccc1)C(=O)c1cccc(NC(=O)Cc2cccc([N+](=O)[O-])c2)c1,?,?,i
Cc1cccc(NC(=O)CSc2nnc(-c3cccs3)o2)c1,i,i,nt
Cc1ccc(-c2cc(C(=O)Nc3nccs3)c3ccccc3n2)o1,10µM,i,i
O=[N+]([O-])c1cccnc1N1CCC(c2cc(-c3ccc(Cl)cc3Cl)n[nH]2)CC1,5µM,i,i
Cc1c(C(=O)N2CCC(Cc3ccccc3)CC2)cccc1[N+](=O)[O-],i[7.66 µM],i[7.66 µM],i
CCOc1ccccc1C1c2[nH]c3ccccc3c2C[C@H]2C(=O)N(C3CCN(Cc4ccccc4)CC3)CC(=O)N12 (stereo partly drawn),?,i,i
COc1ccc(N2CCN(c3oc(-c4ccccc4C)nc3S(=O)(=O)c3ccccc3)CC2)cc1,i,i,nt
O=C(c1ccc2c(c1)CCC2)N1CCN(Cc2c(F)cccc2Cl)CC1,10µM,i,i
O=C(CN1CCN(S(=O)(=O)c2cccc(Cl)c2)CC1)NCC1(N2CCOCC2)CCCCC1,i,i,i
Cc1nn(-c2ccccc2)c2c1C(c1ccc(O)c(O)c1)N1C(=N2)C(Nc2ccccc2)=Nc2ccccc21 (stereo not drawn),i,i,i
COc1cc(CNCCN2CCOCC2)ccc1OCc1ccc(Cl)cc1Cl,3.16µM,i,i
CCCNC(=O)C1CCN(Cc2cc3ccccc3n2Cc2ccccc2)CC1,?,i,nt
COc1ccccc1-c1n[nH]nc1C1=CC(=O)C[C@H](c2ccc(F)cc2)C1,i,i,i
Cc1cccc(OCCCCn2c(C3CC(=O)N(c4ccccc4Cl)C3)nc3ccccc32)c1 (stereo not drawn),i,i,nt
C/C(=N\NC(=O)CN1CCCCC1)c1ccccc1O,?,i,i
CO/N=C\CC(=O)Nc1ccc(Cl)c(Cl)c1,3.16µM,i,i
Cc1cc(=O)[nH]c(SCC(=O)N2CCN(c3ccccc3)CC2)n1,i,i,nt
C[C@@H](NC(=O)[C@@H]1CCCN1C(=O)[C@@H]1CCCN1)c1ccccc1,i,i,i
O=C(CN1CCN(S(=O)(=O)N2CCCCC2)CC1)Nc1ccc(Br)cc1,?,i,i
Cc1ccccc1C(=O)Nc1cc(-c2cc(C(C)(C)C)oc2C)nn1C,10µM,i,i
SMILES,GLP-1R inv ag,GLP1R cytotox,GLP1R ag
Cc1ccc2nc(-c3ccc(NC(=O)C(F)(F)F)cc3)sc2c1,?,i,i
CC(C)Oc1cccc(C(=O)C2CCCN(S(C)(=O)=O)C2)c1 (stereo not drawn),i,i,i
COc1ccc(CC(=O)Nc2sccc2C#N)cc1S(=O)(=O)N1CCOCC1,i,i,i
O=C(Cc1ccccc1)Nc1ccc(-c2nnc(-c3ccco3)o2)cc1,i,i,i
CCN(CC)c1ccc(C=C2SC(=S)NC2=O)cc1,i,i,i
O=C(Nc1cccc(Cl)c1)C1=Cc2cc(Cl)ccc2OC1,10µM,i,i
CSc1cccc(NC(=O)C(=O)NCc2ccccc2)c1,i,i,i
CCN(CC)c1ccc(S(=O)(=O)Nc2cc(Cl)ccc2Cl)cc1NC(=S)NC(=O)C1CCCC1,5.01µM,i,i
CN(c1ccccc1)c1ccc(/C=C(/CCC(=O)O)c2nc3ccccc3s2)cc1[N+](=O)[O-],11.2µM,i,i

# High-throughput results from PubChem BioAssay.
